Here are results for 24 compounds from PubChem BioAssay (NCATS).

SMILES strings stand for the structures. Values without a mark were called inactive. Calls of active or inactive are those of the source. The call rests on the fitted dose curve; in most records, active means well fitted curve in the direction sought with a large enough effect; inconclusive means small, poorly fitted or top-dose-only effect, or another doubt; inactive means no such curve, though single readings can be large or run the other way.

A short description of this test: Cellular Toxicity (caspase-3) MRC-5 (AID 659). To be noted: MRC-5 cells, luminescence, normalized: DMSO 0%, 10 µM staurosporine 100%; series mostly up to 91.7 µM; caspase-3 activation: at the top concentration. The source says:
NIH Chemical Genomics Center [NCGC]
NIH Molecular Libraries Screening Centers Network [MLSCN]
National Institutes of Environmental Health Sciences [NIEHS]
National Toxicology Program [NTP]
We have developed a 1536-well cell-based assay for quantitative high throughput screening (qHTS) against a number of cell lines to determine in vitro caspase 3/7 activity of small molecules. This particular assay uses the MRC-5 cell line which is derived from human normal lung fibroblasts.
NCGC Assay Protocol Summary:
The Caspase-Glo 3/7 assay (Promega) is a homogeneous method to measure caspase-3 and caspase-7 activities in cultured cells. The quantitation of caspase 3/7 activity is based on the cleavage of a peptide-aminoluciferin substrate. After caspase cleaves the substrate the free aminoluciferin is liberated and serves as the substrate of luciferase, which generates the light. The luminescent signal is proportional to amount of caspase 3/7 activity present.
Using the Caspase-Glo 3/7 assay, the amount of caspase 3/7 activity was measured in the MRC-5 line with complete culture medium following compound treatment for 16 hours. The assay was performed in opaque white 1536-well plates. In the screen, tamoxifen and staurosporine were used as positive controls. Library compounds were measured for their ability to cause the activation of caspase 3/7 in the cell line, as reflected by an increase in luminescence signal, in a concentration-dependent manner. Data were normalized to the controls for basal activity (DMSO only) and 100% stimulation (10 uM staurosporine). AC50 values were determined from concentration-response data modeled with the standard Hill equation.
qHTS protocol for caspase 3/7 assay in MRC-5 cells
[Step] [Parameter] [Value] [Description]
1. Reagent; 5 uL; 1500 MRC-5 cells/well
2. Time; 5 hr; 37 °C incubation
4. Controls; 23 nL; Tamoxifen 0.23 uM to 100 uM & staurosporine 1.4 pM to 100 uM
5. Time; 16 hr; 37 °C incubation
6. Reagent; 5 uL; Caspase-Glo 3/7 reagent
7. Time; 1 hr; Room Temperature
8. Detection; Luminescence; Viewlux plate reader
Keywords: caspase 3/7, apoptosis, MRC-5 cell line, luminescence, NTPHTS, NTPHTS_NCGC, NIEHS, EPA, DSSTox, MLSMR, MLSCN, NIH Roadmap, qHTS, NCGC
With `CN(C)c1ccc(C2(c3ccc(N(C)C)cc3)OC(=O)c3cc(N(C)C)ccc32)cc1`, the “caspase-3 activation” value was 0.365%. In the case of `Cc1cc(Nc2ccc(O)cc2)ccc1N`, the “caspase-3 activation” value was -1.34%. The same measure, in the same setting: the same measure for `O=C(OCC(COC(=O)c1ccccc1)(COC(=O)c1ccccc1)COC(=O)c1ccccc1)c1ccccc1`: -2.36%; for `CO[C@H]1/C=C/O[C@@]2(C)Oc3c(C)c(O)c4c(O)c(c5c(c4c3C2=O)NC2(CCN(CC(C)C)CC2)N=5)=NC(=O)/C(C)=C\C=C\[C@H](C)[C@H](O)[C@@H](C)[C@@H](O)[C@@H](C)[C@H](OC(C)=O)[C@@H]1C`: -1.11%. Still for that read-out and setting: the same measure for `c1ccc2c(c1)ccc1cc3c(ccc4ccccc43)cc12`: -0.483%. On to `C=CC(=O)OCCOCCOC(=O)C=C`, for which the “caspase-3 activation” value was 11.9%. The same measure, in the same setting: to `CC(=O)Nc1ccc(C(=O)CCl)cc1` belongs -7.65%; to `O=C1OC(O)C(C(Cl)Cl)=C1Cl` (centres undefined), -5.74%. Still for that read-out and setting: the same measure for `Oc1ccc2cc(SSc3ccc4cc(O)ccc4c3)ccc2c1`: 2.45%; for `O=C1OC2(c3cc(Br)c(O)c(Br)c3Oc3c2cc(Br)c(O)c3Br)c2c(Cl)c(Cl)c(Cl)c(Cl)c21`: -3.64%.

For `CN1[C@H]2CC(OC(=O)[C@H](CO)c3ccccc3)C[C@H]1[C@H]1O[C@H]12` (some centres undefined), the outcome was inactive. As to `c1ccc2c(c1)-c1cccc3c1c-2cc1ccccc13`, the “caspase-3 activation” value is -1.15%. Still for that read-out and setting: to `C=C(C)c1ccccc1` belongs -0.0717%; to `Cc1cccc(O)c1C`, -0.259%; to `O=[N+]([O-])c1cc([N+](=O)[O-])c2ccc(S(=O)(=O)O)cc2c1O`, 0.631%. The same measure, in the same setting: to `CCCCCC/C(C=O)=C\c1ccccc1` belongs 0.166%; to `ClC1=C(Cl)C(Cl)(Cl)C(Cl)=C1Cl`, 12.5%; to `Nc1ccc2cc3ccccc3cc2c1`, 2.49%.

Turning to `O=Cc1ccc(Cl)c(Cl)c1`, the “caspase-3 activation” value was 2.91%.

In the case of `CNc1ccc(O)cc1`, the “caspase-3 activation” value is -8.47%. In the case of `O=C(/C=C/c1ccc(O)c(O)c1)OC1C[C@](O)(C(=O)O)C[C@@H](O)[C@H]1O` (some centres undefined), the call was inactive.

For the compound `O=C=Nc1ccc(Cc2ccc(N=C=O)cc2)cc1`, the “caspase-3 activation” value is -1.51%. For the compound `Cc1ccc(S(=O)(=O)Oc2ccc(N=Nc3ccc(-c4ccc(N=Nc5c(O)ccc6cc(S(=O)(=O)O)cc(S(=O)(=O)O)c56)c(C)c4)cc3C)cc2)cc1`, the “caspase-3 activation” value is -0.849%. Same read-out and setting: to `CCC(C)Nc1ccc(NC(C)CC)cc1` (centres undefined) belongs -7.89%.
